Assay in all cases: glycan array binding signal (z-score within array); higher = stronger binding
Details in all cases: glycan notation: IUPAC condensed, linker removed

The target in assay [1] is GlcNAc(b1-3)Gal(b1-4)GlcNAc(b1-3)Gal(b1-4)GlcNAc(b1-2)[GlcNAc(b1-3)Gal(b1-4)GlcNAc(b1-3)Gal(b1-4)GlcNAc(b1-6)]Man(a1-6)[GlcNAc(b1-3)Gal(b1-4)GlcNAc(b1-3)Gal(b1-4)GlcNAc(b1-2)Man(a1-3)]Man(b1-4)GlcNAc(b1-4)[Fuc(a1-6)]GlcNAc. A digest of the protocol:
(§1)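 Arrays were curated from the Consortium for Functional Glycomics database, 3228 in total, and kept only where the protein sequence was available. Binding is expressed as a within-array Z-score. This score was averaged across arrays of the same protein sequence at different concentrations or buffers and across linkers, and negative values can be read as non-binding.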

The target in assay [2] is GlcNAc(b1-3)Gal(b1-4)GlcNAc(b1-3)Gal(b1-4)GlcNAc(b1-3)Gal(b1-4)GlcNAc(b1-2)Man(a1-3)[GlcNAc(b1-3)Gal(b1-4)GlcNAc(b1-3)Gal(b1-4)GlcNAc(b1-3)Gal(b1-4)GlcNAc(b1-2)Man(a1-6)]Man(b1-4)GlcNAc(b1-4)GlcNAc. A digest of the protocol:
as §1

The target of assay [3] is GlcNAc(b1-3)Gal(b1-4)GlcNAc(b1-3)Gal(b1-4)GlcNAc(b1-3)Gal(b1-4)GlcNAc(b1-2)[GlcNAc(b1-3)Gal(b1-4)GlcNAc(b1-3)Gal(b1-4)GlcNAc(b1-3)Gal(b1-4)GlcNAc(b1-6)]Man(a1-6)[GlcNAc(b1-3)Gal(b1-4)GlcNAc(b1-3)Gal(b1-4)GlcNAc(b1-3)Gal(b1-4)GlcNAc(b1-2)Man(a1-3)]Man(b1-4)GlcNAc(b1-4)[Fuc(a1-6)]GlcNAc. A digest of the protocol: as §1
In assay [4] the target is GlcNAc(b1-3)Gal(b1-4)GlcNAc(b1-3)Gal(b1-4)GlcNAc(b1-3)Gal(b1-4)GlcNAc(b1-3)Gal(b1-4)GlcNAc(b1-2)[GlcNAc(b1-3)Gal(b1-4)GlcNAc(b1-3)Gal(b1-4)GlcNAc(b1-3)Gal(b1-4)GlcNAc(b1-3)Gal(b1-4)GlcNAc(b1-6)]Man(a1-6)[GlcNAc(b1-3)Gal(b1-4)GlcNAc(b1-3)Gal(b1-4)GlcNAc(b1-3)Gal(b1-4)GlcNAc(b1-3)Gal(b1-4)GlcNAc(b1-2)Man(a1-3)]Man(b1-4)GlcNAc(b1-4)[Fuc(a1-6)]GlcNAc. A digest of the protocol: as §1

In assay [5] the target is GlcNAc(b1-3)Gal(b1-4)GlcNAc(b1-3)Gal(b1-4)GlcNAc(b1-3)GalNAc. A digest of the protocol:
as §1

Assay [6] deals with GlcNAc(b1-3)Gal(b1-4)GlcNAc(b1-6)[GlcNAc(b1-3)Gal(b1-3)]GalNAc. A digest of the protocol:
as §1

Assay [7] addresses GlcNAc(b1-4)GlcNAc(b1-4)GlcNAc(b1-4)GlcNAc(b1-4)GlcNAc. A digest of the protocol: as §1
Assay [8] has as its target GlcNAc6S(b1-3)Gal(b1-4)GlcNAc. A digest of the protocol: as §1
For assay [9], the target named is Man(a1-2)Man(a1-2)Man(a1-6)[Man(a1-3)]Man. A digest of the protocol: as §1
Assay [10] concerns the target Man(b1-4)GlcNAc. A digest of the protocol: as §1
The target in assay [11] is Neu5Ac(a2-3)Gal(b1-3)GalNAc(b1-4)[Neu5Ac(a2-3)]Gal(b1-4)Glc. A digest of the protocol: as §1
Assay [12] concerns the target Neu5Ac(a2-3)Gal(b1-3)[GlcNAc(b1-6)]GalNAc. A digest of the protocol: as §1
The target in assay [13] is Neu5Ac(a2-3)Gal(b1-3)[Neu5Ac(a2-6)]GalNAc. A digest of the protocol: as §1
In assay [14] the target is Neu5Ac(a2-3)Gal(b1-3)]Neu5Ac(a2-3)Gal(b1-4)]GlcNAc. A digest of the protocol: as §1
Assay [15] addresses Neu5Ac(a2-3)Gal(b1-4)GlcNAc(b1-2)Man. A digest of the protocol: as §1
Assay [16] deals with Neu5Ac(a2-3)Gal(b1-4)GlcNAc(b1-2)Man(a1-3)[Neu5Ac(a2-3)Gal(b1-4)GlcNAc(b1-2)Man(a1-6)]Man(b1-4)GlcNAc(b1-4)[Fuc(a1-6)]GlcNAc. A digest of the protocol:
as §1

Assay [17] deals with Neu5Ac(a2-3)Gal(b1-4)GlcNAc(b1-2)Man(a1-3)[Neu5Ac(a2-6)Gal(b1-4)GlcNAc(b1-2)Man(a1-6)]Man(b1-4)GlcNAc(b1-4)GlcNAc. A digest of the protocol:
as §1

Assay [18] deals with Neu5Ac(a2-3)Gal(b1-4)GlcNAc(b1-2)[Neu5Ac(a2-3)Gal(b1-4)GlcNAc(b1-6)]Man(a1-6)[Neu5Ac(a2-3)Gal(b1-4)GlcNAc(b1-2)Man(a1-3)][GlcNAc(b1-4)]Man(b1-4)GlcNAc(b1-4)GlcNAc. A digest of the protocol: as §1
The target of assay [19] is Neu5Ac(a2-3)Gal(b1-4)GlcNAc(b1-3)Gal(b1-4)[Fuc(a1-3)]GlcNAc. A digest of the protocol:
as §1

In assay [20] the target is Neu5Ac(a2-6)Gal. A digest of the protocol: as §1
The target of assay [21] is Neu5Ac(a2-6)Gal(b1-4)GlcNAc(b1-2)Man(a1-3)[Gal(b1-4)GlcNAc(b1-2)Man(a1-6)]Man(b1-4)GlcNAc(b1-4)GlcNAc. A digest of the protocol: as §1
Assay [22] concerns the target Neu5Ac(a2-6)Gal(b1-4)GlcNAc(b1-3)Gal(b1-4)[Fuc(a1-3)]GlcNAc(b1-3)Gal(b1-4)[Fuc(a1-3)]GlcNAc. A digest of the protocol:
as §1

For assay [23], the target named is Neu5Ac(a2-6)Gal(b1-4)GlcNAc6S. A digest of the protocol:
as §1

Assay [24] deals with Neu5Ac(a2-8)Neu5Ac(a2-3)Gal(b1-3)GalNAc(b1-4)[Neu5Ac(a2-3)]Gal(b1-4)Glc. A digest of the protocol:
as §1

Shown is part of a subset that was picked to be rich in the strongest signals.

B1: Pwp4 (Candida glabrata) (protein)
chain: MGSSHHHHHHSSGLVPRGSHMASVGNPITVSNVCSFPKNWHRTAGFRALTARLGIGIQSDSYKELLNYPGTFQLTTQQSSTTKPNFQISGLVGNIYGLTIVPSYLLVELTGYFVPPVSGEYTFSLEGSDDAAIIFIANPSTFKCGHVEDWPTAYDNDVTVTESIHATRTIYMIEGVAYPIRIAYYNGLSLGKLQASFTDPEGVKRVDWNGYIWRYDSCDTCSYV
On to B1, for which the “glycan array binding signal (z-score)” value in assay [1] is 4.62; in assay [2], 1.16; in assay [3], 5.36; in [4], 4.3; in assay [5] it was -0.617; in assay [6], -0.359. Also, the “glycan array binding signal (z-score)” value in [7] is -0.442; in assay [8], -0.195; in assay [9] it was -0.597; in assay [10], -0.403; in assay [11], -0.275; in [12], 3.89. Besides, the “glycan array binding signal (z-score)” value in assay [13] was -0.221; in assay [14], -0.455; in assay [15], -0.174; in assay [16], 1.34; in [17], 0.37; in assay [18], 9.42. For the same molecule, the “glycan array binding signal (z-score)” value is -0.414 in [19]; 0.575 in [20]; 1.01 in assay [21]; -0.388 in assay [22]; -0.336 in assay [23]; -0.601 in [24].

The record behind these values is the supplement of paper PMC8728848.
